Inconclusive results are not listed. Active and inactive are the calls of the source. Calls come from the whole dose curve; as a rule, active = well fitted curve in the direction sought with a large enough effect; inconclusive = small, poorly fitted or top-dose-only effect, or another doubt; inactive = no such curve, though single readings can be large; an effect the other way counts as inactive or inconclusive.
Legend:
[1] = qHTS of pediatric cancer cell lines to identify multiple opportunities for drug repurposing: Confirmatory screen for SK-N-MC cells (AID 1347111);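 note: cells exposed to compound for 48 h before the readout; nearly all actives have a fitted effect of over 70% in size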
Outline: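 Seed 500-1,000 cells/well; rest 5 h at 37 degrees C. Pin-transfer compounds, 11-point titration. Incubate 48 h. Add CellTiter-Glo, 15 min RT, read luminescence.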

[2] = qHTS of pediatric cancer cell lines to identify multiple opportunities for drug repurposing: Confirmatory screen for LAN-5 cells (AID 1347113); note: nearly all actives have a fitted effect of over 65% in size
Outline: (§1)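 Cells (500-1,000/well) rested 5 h, then received compounds for 48 h; metabolically active cells were measured by CellTiter-Glo luminescence. Final concentrations spanned up to 46 µM (MIPE, 11-point) or 0.59 nM-46 µM (NPC, 8-point) in primary screens, 11-point in follow-ups.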

[3] = qHTS of pediatric cancer cell lines to identify multiple opportunities for drug repurposing: Confirmatory screen for DAOY cells (AID 1347114); note: nearly all actives have a fitted effect of over 65% in size
Outline: (§2)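 Viability measured as metabolically active cells via CellTiter-Glo luminescence following 48 hours of compound exposure, 11-point dilutions in confirmatory testing. 500-1,000 cells/well plated 5 hours before dosing; controls were DMSO and 2.3 µM bortezomib.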

[4] = qHTS of pediatric cancer cell lines to identify multiple opportunities for drug repurposing: Confirmatory screen for SJ-GBM2 cells (AID 1347116); note: nearly all actives have a fitted effect of over 60% in size
Outline: as §2

[5] = qHTS of pediatric cancer cell lines to identify multiple opportunities for drug repurposing: Confirmatory screen for TC32 cells (AID 1347118);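 note: cells exposed to compound for 48 h before the read; nearly all actives have a fitted effect of over 65% in size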
Outline: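 qHTS, TC32, 48 h drug treatment, CellTiter-Glo luminescence as a proxy for metabolically active cells; primary top concentration 46 µM (MIPE 11-pt, NPC 8-pt); confirmatory 11-pt.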

[6] = qHTS of pediatric cancer cell lines to identify multiple opportunities for drug repurposing: Confirmatory screen for MG 63 (6-TG R) cells (AID 1347119); note: nearly all actives have a fitted effect of over 55% in size
Outline: as §1

[7] = qHTS of pediatric cancer cell lines to identify multiple opportunities for drug repurposing: Confirmatory screen for BT-37 cells (AID 1347117); settings: BT-37 pediatric cancer cells, viability; activity change, negative = cytotoxic: at 45.9 µM (top of the series); note: nearly all actives have a fitted effect of over 55% in size
Outline: as §1

[8] = qHTS of pediatric cancer cell lines to identify multiple opportunities for drug repurposing: Confirmatory screen for BT-12 cells (AID 1347112);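 note: viability read after 48 h of compound exposure; nearly all actives have a fitted effect of over 55% in size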
Outline: as §1

[9] = qHTS of pediatric cancer cell lines to identify multiple opportunities for drug repurposing: Confirmatory screen for control Hh wild type fibroblast cells (AID 1347121); note: nearly all actives have a fitted effect of over 70% in size
Outline: as §1

[10] = qHTS of pediatric cancer cell lines to identify multiple opportunities for drug repurposing: Confirmatory screen for NB-EBc1 cells (AID 1347115);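 note: cells exposed to compound for 48 h before the viability read; nearly all actives have a fitted effect of over 45% in size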
Outline: as §1

Measured: Potency
Potency is the fitted concentration of half-maximal effect.

COc1ccc(C[C@@H](C)[C@@H](C)Cc2ccc(OC)c(OC)c2)cc1OC
active: [1] 10.4 µM | [3] 11.7 µM | [5] 4.14 µM | [6] 9.27 µM
inactive: [2] | [4]

CNC(=O)Nc1ccc(-c2nc(N3CC4CCC(C3)O4)c3cnn(C4CCC5(CC4)OCCO5)c3n2)cc1
active: [1] 0.585 µM | [2] 0.585 µM | [4] 1.04 µM | [7] 0.104 µM | [5] 0.369 µM | [6] 0.0329 µM

O=C(NCc1ccccc1)[C@H](Cc1ccccc1)NC(=O)[C@@H]1O[C@@H]1C(=O)NCCc1ccc(O)cc1
inactive: [8] | [4] | [9]
active: [5] 0.165 µM

Cc1cnc(Nc2ccc(CN3CCOCC3)cc2)nc1Nc1cccc(S(=O)(=O)NC(C)(C)C)c1
active: [1] 5.22 µM | [2] 14.7 µM | [10] 10.4 µM | [7] 4.65 µM | [5] 3.29 µM | [6] 4.14 µM

COC(=O)C=CC(=O)OC
active: [1] 3.29 µM | [10] 20.8 µM | [7] 3.29 µM | [5] 3.29 µM | [6] 13.1 µM
inactive: [3] | [4] | [9]

CN[C@H]1[C@@H](O)[C@@H]2O[C@@H]3O[C@H](C)CC(=O)[C@]3(O)O[C@@H]2[C@@H](NC)[C@H]1O
not listed: [1] | [5] | [6]
inactive: all other assays above

C=Cc1c(C)c2cc3nc(cc4[nH]c(cc5nc(cc1[nH]2)C(C)=C5CCC(=O)O)c(CCC(=O)OC)c4C)[C@@]1(C)C3=CC=C(C(=O)OC)[C@H]1C(=O)OC
inactive: [8] | [10] | [4] | [9]

Cn1cc(CNCC2CCN(c3ncc(C(=O)NO)cn3)CC2)c2ccccc21
active: [8] 0.369 µM | [3] 0.261 µM | [4] 0.208 µM | [6] 0.131 µM | [9] 1.31 µM

C=C1C(=CC=C2CCC[C@]3(C)[C@@H]([C@H](C)CCCC(C)(C)O)CC[C@@H]23)C[C@@H](O)C[C@@H]1O
inactive: [2] | [4] | [7] | [9]
active: [10] 2.61 µM

O=C1NC(=O)[C@@H](c2cn3c4c(cccc24)CCC3)[C@H]1c1c[nH]c2ccccc12
active: [1] 0.928 µM | [3] 2.08 µM | [7] 1.85 µM | [5] 0.827 µM | [6] 1.17 µM

CCOc1cc2ncc(C#N)c(Nc3ccc(OCc4ccccn4)c(Cl)c3)c2cc1NC(=O)C=CCN(C)C
active: [1] 10.4 µM | [4] 4.14 µM

Cc1cc(Nc2ncc3c(n2)N(C)C(=O)N(c2cc(NC(=O)c4cccc(C(F)(F)F)c4)ccc2C)C3)n(C)n1
active: [1] 0.369 µM | [2] 0.465 µM | [3] 14.7 µM | [5] 0.329 µM | [6] 0.465 µM

C[C@H]1[C@@H](OC(=O)CCC(=O)O)O[C@@H]2O[C@@]3(C)CC[C@@H]4[C@H](C)CC[C@@H]1[C@@]24OO3
active: [1] 3.29 µM | [2] 16.5 µM | [3] 23.3 µM | [10] 5.22 µM | [4] 1.17 µM | [7] 3.69 µM | [5] 9.27 µM | [6] 20.8 µM
inactive: [9]

CCc1cc(C(C)=NOCc2ccc(C3CCCCC3)c(C(F)(F)F)c2)ccc1CN1CC(C(=O)O)C1
active: [1] 8.27 µM | [5] 9.27 µM
inactive: [10] | [6] | [9]

CC(=O)SCC(Cc1ccccc1)C(=O)NCC(=O)OCc1ccccc1 (centres undefined)
not listed: [1] | [5]
inactive: all other assays above

O=C1NC(=O)C(=Cc2ccc3nccc(-c4ccncc4)c3c2)S1
inactive: [10] | [5]
active: [3] 8.27 µM | [6] 1.04 µM

O=C1c2c(O)cccc2[C@@H]([C@@H]2O[C@H](CO)[C@@H](O)[C@H](O)[C@H]2O)c2cc(CO)cc(O)c21
inactive: [2] | [3] | [9]

Cn1c(Nc2ccc(C(F)(F)F)cc2)nc2cc(Oc3ccnc(-c4ncc(C(F)(F)F)[nH]4)c3)ccc21
active: [1] 7.37 µM | [2] 18.5 µM | [10] 16.5 µM | [7] 4.65 µM | [5] 0.928 µM | [6] 13.1 µM
inactive: [4]

CCN(CC)CCNC(=O)c1c(C)[nH]c(C=C2C(=O)Nc3ccc(F)cc32)c1C
inactive: [10]
active: [8] 33.9 µM | [2] 10.7 µM | [3] 17 µM | [6] 13.5 µM

CC(=O)O[C@@]12CO[C@H]1C[C@H](O)[C@@]1(C)C(=O)[C@H](O)C3=C(C)[C@@H](OC(=O)C(O)[C@@H](NC(=O)OC(C)(C)C)c4ccccc4)C[C@@](O)([C@@H](OC(=O)c4ccccc4)[C@@H]21)C3(C)C (some centres undefined)
active: [1] 0.0066 µM | [5] 0.0059 µM | [6] 0.0074 µM
inactive: [2] | [9]

COc1ccc(Nc2cc(-c3cnc(N)nc3)nc(N3CCOCC3)n2)cn1
inactive: [9]
active: [1] 6.57 µM | [2] 2.33 µM | [4] 2.61 µM | [7] 10.4 µM | [5] 3.69 µM | [6] 1.31 µM

COc1cc2ncnc(Nc3cccc(Br)c3)c2cc1OC
inactive: [9]
active: [1] 11.7 µM | [2] 16.5 µM | [4] 3.69 µM | [7] 18.5 µM | [5] 9.27 µM

C[N+](C)([O-])CCNc1ccc(NCC[N+](C)(C)[O-])c2c1C(=O)c1c(O)ccc(O)c1C2=O
inactive: [8] | [10] | [6] | [9]
active: [5] 4.14 µM

CN(CC(=O)N(Cc1ccc(C2CCCCC2)cc1)c1ccc(C(=O)O)c(O)c1)S(=O)(=O)c1c(F)c(F)c(F)c(F)c1F
active: [7] 26.1 µM | [5] 26.1 µM | [6] 20.8 µM
inactive: [8] | [10] | [4] | [9]

CCOC(=O)[C@@H](N)Cc1ccc(-c2cc(O[C@H](c3ccc(Cl)cc3-n3ccc(C)n3)C(F)(F)F)nc(N)n2)cc1
active: [1] 32.9 µM | [2] 23.3 µM | [5] 23.3 µM
inactive: [3] | [4] | [9]

CCOC(=O)N1CCN([N+]([O-])=NOc2ccc([N+](=O)[O-])cc2C#N)CC1
inactive: [9]
active: [1] 3.29 µM | [2] 4.65 µM | [3] 2.33 µM | [7] 3.29 µM | [5] 2.33 µM

Cc1ncc(-c2ccnc(Nc3ccc(S(C)(=O)=O)cc3)n2)n1C(C)C
inactive: [6] | [9]
active: [8] 3.29 µM | [3] 13.1 µM | [4] 2.61 µM | [7] 3.29 µM | [5] 4.65 µM

O=C(O)C[C@H](O)C[C@H](O)C=Cc1c(C2CC2)nc2ccccc2c1-c1ccc(F)cc1
inactive: [10] | [9]
active: [1] 4.65 µM | [3] 1.47 µM | [5] 2.93 µM

O=C(NC1CC1)c1cccc(-c2ccc3c(NC(=O)C4CC4)n[nH]c3c2)c1
inactive: [2] | [9]
active: [1] 8.27 µM | [3] 9.27 µM | [5] 5.85 µM | [6] 11.7 µM
